Source: PubChem BioAssay (National Center for Advancing Translational Sciences (NCATS))
D1 potentiator = potentiators of human D1 dopamine receptor; potentiation, % at 10 µM; AID 504651; P21728; 360,000 tested, 0.036% active; HEK293 TREx D1 cells, calcium flux, dopamine EC20 potentiation; in the data active = potentiation above about 30%; also: 0% is about no effect
Target sequence (P21728 whole entry, looked up): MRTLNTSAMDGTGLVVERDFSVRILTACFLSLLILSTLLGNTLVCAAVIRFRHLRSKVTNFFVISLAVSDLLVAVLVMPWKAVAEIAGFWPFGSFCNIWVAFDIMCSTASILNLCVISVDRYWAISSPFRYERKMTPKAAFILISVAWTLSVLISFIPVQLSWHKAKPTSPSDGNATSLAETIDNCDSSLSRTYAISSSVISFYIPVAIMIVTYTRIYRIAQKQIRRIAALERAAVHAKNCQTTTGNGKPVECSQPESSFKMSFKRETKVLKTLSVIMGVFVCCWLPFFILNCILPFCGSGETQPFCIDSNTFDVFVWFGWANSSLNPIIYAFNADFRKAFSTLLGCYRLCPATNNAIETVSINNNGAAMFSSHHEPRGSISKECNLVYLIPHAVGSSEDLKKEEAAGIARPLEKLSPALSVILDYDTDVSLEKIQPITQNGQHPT
TRHR enhancer = TRH receptor (human) allosteric enhancement | 360,000 tested, 0.66% active | enhancement, % at 2 µM | P34981 | TRHR cells, fluo-8 calcium fluorescence, EC20 TRH enhancement; in the data active = enhancement above about 30%; also: 0% is about no effect
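Enhancer read-out: after compound pinning and an initial kinetic agonist-mode read, an EC20 of TRH (10 nM final) was injected and fluo-8 calcium signal (Ex 480/Em 530) followed at 1 s/cycle for 100 cycles in TRHR-expressing cells.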
D1 agonist = activates the human D1 dopamine receptor; P21728; HEK293 T-REx D1 cells, calcium flux, agonist mode; 360,000 tested, 1% active; AID 504660; activation, % at 2 µM; also: 0% is about no effect
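Agonism was scored from calcium flux recorded over 180 s (1 read/s) after pintool compound addition, following a 10-cycle baseline. Cells were inducible force-coupled HEK293 TREx D1, plated overnight at 30 C and loaded with no-wash calcium dye.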
D1 antagonist = blocks dopamine activation of the human D1 receptor; P21728; HEK293 TREx D1 cells, calcium flux, dopamine EC80; stronger effect = lower value; activity change, negative = inhibition, % at 10 µM; 360,000 tested, 3.2% active; AID 504652; in the data active = activity change below about -30%; also: % is scaled to controls: 0 for no effect and ±100 for the full control effect
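Cells carrying a force-coupled, tetracycline-inducible human D1 receptor report calcium flux. Each well gets a 10 s baseline, compound with 180 s monitoring, then an EC80 dopamine stimulus with a second 180 s kinetic read.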
TRHR ag = TRH receptor (human) agonism; AID 493084; activation, % at 2 µM; 360,000 tested, 0.18% active; TRHR cells, calcium flux fluo-8, FDSS agonist mode; also: 0% is about no effect
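TRHR-expressing cells, plated overnight in medium with 10% serum, were loaded with fluo-8 calcium dye at room temperature. After a 10 s baseline, library compound was pin-added and calcium release was recorded kinetically (ex 480/em 530) as agonist response.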
Starred values were filed as active, the others as inactive; x = no result shown; ! = a repeat was not active. Most compounds without a hit are left out; they make up all but 4.6% or so of the library. Rule as the data show it, unless noted: active = activation above about 30%; inactive = the rest.

SMILES | D1 potentiator | TRHR enhancer | D1 agonist | D1 antagonist | TRHR ag
Cc1cc(N2CCC(C)CC2)nc2ccc(NC(=O)CCC(=O)N3CCN(c4ccccc4F)CC3)cc12 | 0 | 2 | -1 | 10 | -1
COc1ccc(N2CCN(C(=O)COC(=O)c3ccc(CSC)o3)CC2)cc1 | 2 | -2 | 1 | -2 | 1
Cc1ccc(C(C)(C)C)cc1S(=O)(=O)Nc1cccc(C(=O)N2CCN(c3ccccn3)CC2)c1 | 3 | 3 | 33* | 3 | 0
CCN1CCN(CCOc2ccccc2OCc2ccccc2)CC1 | -1 | 6 | 4 | -32* | 0
O=C(Cn1c(=O)oc2ccccc21)Nc1cccc(Cl)c1 | 0 | 5 | 3 | 0 | 0
Cc1ccc(OC(=O)c2ccc(Br)o2)cc1 | 4 | -5 | 102* | -48* | 0
Cn1nnnc1Sc1ncnc2scc(-c3ccc(C(=O)OC(C)(C)C)cc3)c12 | 14 | 4 | 5 | -6 | 0
CCOC(=O)c1cc(CC)sc1/N=C/C1C(=O)CC(C)(C)CC1=O | -1 | -3 | 1 | -49* | -1
CC(=O)c1cc(C#N)c(SCCC(C)C)nc1C | 0 | 11 | 8 | -41* | 0
CCOc1ccc(NC(=O)c2cc3c(C)nn(-c4ccccc4)c3s2)cc1 | 5 | 1 | 9 | 21 | -1
COc1cc(Cl)ccc1OCc1cc(C(=O)N2C[C@]3(C)C[C@H]2CC(C)(C)C3)no1 | 8 | -5 | 38* | 16 | 1
O=[N+]([O-])c1ccc(N2CCN(C(=S)Nc3ccc(F)cc3)CC2)cc1 | -5 | 5 | 8 | -34* | 1
Cc1ccc2c(C)c(C(=O)N(C)C(C)c3ccon3)oc2c1C (stereo unspecified) | -1 | 1 | 2 | -39* | 0
Cc1ccc(C)c(NC(=S)N2CCC(NC(=O)c3cccc(F)c3)CC2)c1 | -3 | -2 | 0 | 1 | 0
CCOc1cc(CNCc2cccnc2)ccc1OCC(=O)NC(C)(C)C | -6 | 36* | 3 | 3 | 0
Cc1ccc(C)c(NC(=O)c2nnn(CC(=O)Nc3cccc(C)c3C)c2N)c1 | 1 | 5 | 1 | 3 | 1
CCCN1C(=O)/C(=C/C=C2\N(CC)c3ccccc3C2(C)C)SC1=S | -2 | 1 | 63* | 0 | 24
Cc1ccc2nsnc2c1NS(=O)(=O)c1c(C)ccc2nsnc12 | 2 | -6 | 0 | 0 | -1
CC(C)c1ccc(NC(=O)C2Cc3ccccc3N2C(=O)c2ccccc2)cc1 (stereo unspecified) | -1 | -1 | 2 | 12 | 1
CC(C)(C)OC(=O)N1CCC(c2c(C(=O)NCc3ccccc3)cnn2-c2cccc(F)c2)CC1 | 7 | -5 | 1 | 15 | 1
CCOc1ccc(Nc2c(S(=O)(=O)c3ccccc3)cnc3ccc(F)cc23)cc1 | -2 | 2 | 2 | 17 | 0
COc1ccc(C)cc1-n1c(-c2ccncc2)n[nH]c1=S | -4 | 4 | 1 | -32* | 0
COc1cc(-c2nc(Cn3nnc(C(=O)Nc4cccc(Cl)c4)c3C)c(C)o2)cc(OC)c1OC | 1 | 4 | -1 | 0 | 2
CCc1cccc(NS(=O)(=O)c2ccc(-n3cccn3)cc2)c1 | -4 | 0 | 13 | -2 | 0
Cc1ccc(Cl)cc1-n1ncc2c(NCCCc3ccccc3)ncnc21 | -3 | -5 | 8 | -36* | 1
SMILES | D1 potentiator | TRHR enhancer | D1 agonist | D1 antagonist | TRHR ag
Cc1cn2c(=O)cc(COC(=O)c3cccc(NC(=O)COc4ccccc4Cl)c3)nc2s1 | 0 | -1 | 2 | 10 | 0
CN1CC2=Cc3ccccc3OC23Oc2ccccc2C=C3C1 | -16 | 0 | 13 | -51* | 0
CCc1ccc(C2C(C#N)=C(N)SC(N)=C2C#N)cc1 | -3 | 1 | 30* | -10 | 0
O=C(Nc1ccnn1C1CCN(Cc2ccccc2OCCO)CC1)c1cccc(F)c1 | -2 | -4 | 3 | 6 | -1
Cc1c(NC(=O)COC(=O)c2c3c(nc4ccccc24)CCCC3)c(=O)n(-c2ccccc2)n1C | 1 | 4 | 0 | -5 | 0
O=C(O)CC/C(=C\c1ccc(N2CCOCC2)c([N+](=O)[O-])c1)c1nc2ccccc2s1 | -14 | -4 | 0 | -77* | 0
COC(=O)c1cc2sc(C)cc2n1Cc1ccc(Br)cc1F | 5 | 7 | 5 | 18 | 0
COc1ccccc1CNC(=O)c1cc(S(=O)(=O)N2CCCCCC2)cn1C | -3 | -3 | 3 | -19 | 0
COc1ccc(CCCc2nnc(SCC(=O)Nc3ccc(C)c(C)c3)o2)cc1 | -3 | -4 | 3 | -32*! | 0
COc1ccc(F)cc1S(=O)(=O)Nc1cc2c3c(c1)CC(=O)N3CCC2 | -6 | 7 | 2 | -17 | 0
CCNC(=S)Nc1cc(OC)c(NC(=O)c2ccco2)cc1OC | 0 | 0 | 2 | -5 | 0
N=c1oc2cc(O)ccc2cc1C(=O)Nc1ccccn1 | 3 | 31* | 5 | 14 | 5
CCCCCc1ccc(OCCC[n+]2ccccc2)c(CCCCC)c1 | -9 | -7 | 159* | -21 | 1
CSCC(C)N1CCC(CO)(CCc2ccccc2)CC1 (stereo unspecified) | 6 | -2 | 3 | -5 | 0
O=C(CCCSc1ccc(Cl)cc1)Nc1cc(S(=O)(=O)N2CCOCC2)ccc1O | -5 | 4 | 4 | -45* | 0
N/C(=N\OC(=O)COc1ccccc1Cl)c1ccccn1 | 0 | 1 | 3 | -14 | 0
COc1cc(NC(=O)CC2C(=O)N(c3cccc(C)c3)C(=O)N2Cc2ccc(F)cc2)cc(OC)c1 (stereo unspecified) | -1 | -5 | 3 | 18 | 0
CCOC(=O)C(NC(=O)Nc1ccc(F)cc1F)(Oc1ccc(F)cc1)C(F)(F)F (stereo unspecified) | 0 | 6 | 2 | -85* | 1
Cn1cnnc1SCC(=O)NCCc1ccc(Cl)cc1Cl | 0 | 20 | -1 | -3 | -1
OC(CNCCNc1ncccc1C(F)(F)F)Cn1ccc2ccccc21 (stereo unspecified) | -1 | 2 | 26 | -36* | 0
CCOc1ccc(N(CC(=O)NC2CCCC2)C(=O)CCC(=O)Nc2ccccn2)cc1 | 2 | 2 | 0 | 20 | 0
COC(=O)CSC1=C(C#N)C(c2cccc(OC)c2)CC(=O)N1 (stereo unspecified) | x | 2 | 4 | -42* | 0
